Test results reported in PubChem BioAssay AID1456 (Vanderbilt High Throughput Screening Facility, 2008).
The campaign covered roughly 190,000 compounds. About 4,100 (2.2%) were called active.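 Rule for the calls: active = thallium flux slope and its plate-corrected score both differing from the plate sample mean at a set confidence after two filtering rounds, in either direction; inactive = the rest.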 The full list was thinned out, with actives kept by preference.

What follows are compounds tested against Solute carrier family 12 member 5 (Homo sapiens) (UniProt Q9H2X9) (assay: KCC2 cotransporter modulators, thallium flux, primary screen, cell-based, HEK293 KCC2, FluoZin-2 fluorescence, MLSMR (AID 1456;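 note: slope of fluorescence scaled to starting intensity during 10 to 20 s after thallium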)). Settings: KCC2 cells, thallium flux FluoZin-2 fluorescence; at 10 µM.
Sequence of Solute carrier family 12 member 5 (Homo sapiens) (Q9H2X9 whole entry, looked up): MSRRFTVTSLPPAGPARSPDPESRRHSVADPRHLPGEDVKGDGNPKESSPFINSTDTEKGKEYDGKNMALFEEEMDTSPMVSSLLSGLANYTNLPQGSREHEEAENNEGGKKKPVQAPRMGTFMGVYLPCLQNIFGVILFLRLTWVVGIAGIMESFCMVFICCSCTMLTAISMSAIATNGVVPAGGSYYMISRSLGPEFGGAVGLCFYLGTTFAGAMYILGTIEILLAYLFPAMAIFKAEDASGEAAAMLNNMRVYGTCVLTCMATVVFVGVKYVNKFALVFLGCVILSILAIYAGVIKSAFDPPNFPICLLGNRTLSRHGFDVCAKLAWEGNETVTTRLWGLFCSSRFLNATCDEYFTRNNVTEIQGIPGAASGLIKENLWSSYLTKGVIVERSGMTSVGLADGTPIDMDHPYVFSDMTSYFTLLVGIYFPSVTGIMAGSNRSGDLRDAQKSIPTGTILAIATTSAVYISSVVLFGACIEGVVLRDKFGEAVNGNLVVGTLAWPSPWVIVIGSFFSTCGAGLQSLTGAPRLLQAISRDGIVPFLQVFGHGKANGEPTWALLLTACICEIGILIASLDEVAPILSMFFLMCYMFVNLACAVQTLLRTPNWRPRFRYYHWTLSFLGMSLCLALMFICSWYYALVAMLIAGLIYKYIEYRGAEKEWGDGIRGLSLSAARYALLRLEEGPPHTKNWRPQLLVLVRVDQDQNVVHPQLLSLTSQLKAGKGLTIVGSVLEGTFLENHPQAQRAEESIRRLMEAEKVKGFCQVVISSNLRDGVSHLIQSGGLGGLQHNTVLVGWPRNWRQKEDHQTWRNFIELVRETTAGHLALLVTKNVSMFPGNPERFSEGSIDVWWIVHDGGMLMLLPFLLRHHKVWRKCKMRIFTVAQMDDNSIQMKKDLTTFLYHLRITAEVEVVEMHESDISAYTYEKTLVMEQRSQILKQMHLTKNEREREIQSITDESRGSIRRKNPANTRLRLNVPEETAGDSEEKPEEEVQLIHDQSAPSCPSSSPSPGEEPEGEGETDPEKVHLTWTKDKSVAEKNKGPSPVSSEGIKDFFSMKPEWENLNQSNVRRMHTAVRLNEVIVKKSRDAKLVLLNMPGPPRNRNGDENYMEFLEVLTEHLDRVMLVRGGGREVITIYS

B-score of Tl+ flux slope (higher = more flux/activation; lower = inhibition), active:
CCc1cc(-c2n[nH]c(=S)n2CC(C)C)cs1 8.35, Cc1cc(C)c2cc(CN(Cc3cccs3)Cc3nnnn3CC3CCCO3)c(=O)[nH]c2c1 (stereo not given) -3.73, O=C(NNC(=S)NC(=O)c1cn(-c2ccccc2)nc1-c1ccccc1)c1ccncc1 8.65, Cc1ccccc1-c1nc(CS(=O)(=O)CC(=O)N2CCc3ccccc3C2)c(C)o1 -3.98, Cc1ccc(Nc2nnc(SCC(=O)c3cc4ccccc4o3)s2)cc1C -8.65, O=C(c1cc(-c2ccc(O)cc2)on1)N1CCCc2ccccc21 -2.96, CCCc1nc2c(C)cc(-c3nc4ccccc4n3C)cc2n1Cc1ccc(-c2ccccc2C(=O)O)cc1 -4.55, CCCCC(CC)CNC(=O)C(=O)C1C(=O)Nc2ccccc21 (stereo not given) 8.5, CN(C)c1nc(=Nc2cccc(Cl)c2)ss1 87, C=CCNC(=S)N/N=C/c1ccc(C)s1 14, COc1ccc(NC(=O)COC(=O)c2ccc(NS(=O)(=O)/C=C/c3ccccc3)cc2)cc1 4.56, O=C(CSc1nnc(-c2cccs2)n1Cc1ccccc1)N1CCc2ccccc2C1 -5.7, COc1ccc(NC(=O)c2ccccc2[N+](=O)[O-])cc1OC 4.22, O=C(Nc1ccn(Cc2ccccc2)n1)c1cccc(F)c1 -4.17, O=C(CNC(=O)c1ccco1)OCC(=O)c1ccccc1 7.3, Cc1cccc(OCC(=O)NC(=S)Nc2ccccc2N2CCOCC2)c1 8.7, C=CCNC(=S)NNC(=O)COc1c(Cl)cc(Cl)cc1Cl 7.57, C=CCn1c(=S)[nH]c2nc3c(cc2c1=O)COC(C)(C)C3 3.61, CCCCn1c(SCC(=O)NCC2CCCO2)nc2ccc(N3CCOCC3)cc2c1=O (stereo not given) 7.18, Cc1ccc(/C=N/NC(=S)NC2CCCCC2)o1 13.3

B-score of Tl+ flux slope (higher = more flux/activation; lower = inhibition), inactive:
CC1=NNC(=O)C1CCC(=O)N/N=C(\C)c1ccc(Cl)cc1 (stereo not given) -0.012, COc1ccc(Cl)cc1NC(=O)CCN1CCOCC1 -0.478, CCn1c(SCC(=O)N/N=C/c2ccccc2OCC(=O)O)nnc1-c1ccc(C(C)(C)C)cc1 -0.932, O=C(Cn1nnc(N2CCCCC2)n1)c1ccc(Cl)c(Cl)c1 -0.13, COc1cc([N+](=O)[O-])ccc1NC(=S)N1CCN(c2ccccn2)CC1 -1.11, CCCc1c(C(=O)O)cnn1-c1ccc(Cl)cc1 -0.00741, O=C(NC(=S)Nc1cccc2c(O)cccc12)c1cccc(Br)c1 1.46, CNC(=O)c1csc(Cc2c(Cl)sc3ccc(Cl)cc23)n1 -0.799, CCOc1ccc(NC(=O)C2CCCN(C(=O)Nc3ccccc3)C2)cc1 (stereo not given) -0.0798, O=C(NNC(=O)c1csc(-c2cccnc2)n1)Nc1ccc(Cl)cc1 -0.334, Cc1ccc(NC(=S)NC2CCCC2)cc1 -0.0505, COC(=O)c1nc2ccccc2s1 -0.0154, O=c1[nH]c2cccnc2n1-c1ccc([N+](=O)[O-])cc1 1.09, CCN(CC)c1ccc(NC(=O)C2CCC(CNc3c(N4CCCC4)c(=O)c3=O)CC2)c(C)c1 (stereo not given) 1.27, COCCN1C2=C(COC(C)(C)C2)C(=S)NC1c1ccccc1 (stereo not given) -0.146, O=C(N/N=C1\CCSC1)c1cc(Cl)ccc1O 0.11, O=C1NC(c2cccc(Cl)c2)Nc2ccccc21 (stereo not given) 0.445, COc1ccc(Cl)cc1CSc1ncn[nH]1 -1.03, Cc1ccc(NS(=O)(=O)c2ccc(N/N=C/c3ccccc3OCC(=O)O)c([N+](=O)[O-])c2)c(C)c1 -0.087, Cc1cc(C)n(CC(C)NCc2c(C(=O)N3CCOCC3)nc3c(C)cccn23)n1 (stereo not given) 0.104, O=C(Nc1ccc(N2CCN(C(=O)c3ccccc3)CC2)c(Cl)c1)c1cccnc1 1.08, COC(=O)c1ccc(S(=O)(=O)N(CCO)Cc2ccccc2)n1C 0.0796, Cc1cc(F)ccc1NC(=O)C(C)n1c2ccccc2c2nc(=O)cc(C)n21 (stereo not given) -0.013, CCn1c(Cc2cccs2)nnc1SCC(=O)c1ccc(C)cc1 -1.23, O=C1CCCC(O)=C1N=Nc1ccc(S(=O)(=O)N2CCOCC2)cc1 -0.62, Cc1ccc2c(c1)nnc1nnc(SCC(=O)O)n12 -0.0291, CCCc1ccc(C(=O)[C@@H]2[C@@H](C(C)=O)N3c4ccc(F)cc4C=C[C@@H]3[C@@]23C(=O)Nc2ccccc23)cc1 0.383, COc1ccc(CC2(CO)CCN(Cc3cnn(C)c3)CC2)cc1 0.00537, C=CCNC(=O)COC(=O)CNC(=O)c1cc(Cl)cc([N+](=O)[O-])c1 0.057, N#Cc1c2c(c(-c3ccccc3)[nH]c1=O)CCCC2 -0.0377, CCN(CC)CCCN=C(N)N 0.285, O=C(CSc1nnc2n1CCCN2)c1ccccc1 -0.0921, CCN(CC)CCn1cnc2c1c(=O)n(CCOC(=O)c1cc(OC)c(OC)c(OC)c1)c(=O)n2C -0.175, COc1ccc2[nH]c(C(=O)Nc3ccccc3Cl)cc2c1 0.0923, O=S(=O)(c1cccc(-c2nnc3n2CCCCC3)c1)N1CCOCC1 -1.09, Clc1ccc2nc(-c3ccccc3)nc(C(Cl)Cl)c2c1 0.642, O=C(Nn1c(SCc2ccc([N+](=O)[O-])cc2)nc2ccccc2c1=O)c1ccc(F)cc1 0.0971, CC(Nc1nc(N2CCOCC2)nc2ccccc12)c1ccccc1 (stereo not given) -0.0767, N/C(=N\OC(=O)Nc1ccccc1)c1ccno1 0.175, CN1CCN(c2ncc3c(n2)CC(c2ccccc2F)CC3=O)CC1 (stereo not given) -1.12, Cc1coc2cc3oc(=O)c(CCC(=O)O)c(C)c3cc12 -0.564, O=C(c1cccc(C(=O)N2CCc3ccccc32)n1)N1CCc2ccccc21 0.134, CCCCNC(=O)c1ccc(-n2c(=S)[nH]c3ccccc3c2=O)cc1 1.81, O=C(c1ccc(OC2CCN(C(=O)c3cccnc3)CC2)cc1)N1CCCCCC1 0.182, CCN1CCN(CC(=O)c2cc(OC)c(OC)c(OC)c2)CC1 0.89, CSc1ccc(CCNC(=O)C2CCN(c3nnc(-n4cccc4)s3)CC2)cc1 0.348, Cc1cccc(NC(=O)CSc2nnc(CCNC(=O)OC(C)(C)C)o2)c1C -0.155, O=C1CC(c2cccc(F)c2)C2=C(CCCC2=O)N1 (stereo not given) -0.124, NS(=O)(=O)c1ccc(NS(=O)(=O)/C=C/c2ccccc2)cc1 0.851, NC(=S)Nc1c(Cl)cccc1Cl 0.0214, CC(C)c1cc(CN2CCOCC2)cc(C(C)C)c1O -0.911, O=C(NC1(C(F)(F)F)NC(=O)N(C2CCCCC2)C1=O)c1ccco1 (stereo not given) 0.89, CN(Cc1nc(-c2cnccn2)no1)Cc1n[nH]c2c1CCCCC2 -2.53, CC(=O)N(OCc1ccc(OC(C)C)c(Cl)c1)C(C)=O 0.219, CC(C)C[C@H](CO)Nc1nc(N(C)c2cccc(Cl)c2)c2ncn(C(C)C)c2n1 -0.662, CCOCC(=O)Nc1ncc(S(=O)(=O)c2ccc([N+](=O)[O-])cc2)s1 -0.205, CC(CNS(=O)(=O)c1ccc(Br)cc1)CN(C)C (stereo not given) 0.781, COc1ccc(CN2CCNC(=O)C2CC(=O)N(C)Cc2ccccn2)cc1OC (stereo not given) -0.00917, CNC1(c2nnnn2-c2c(C)cccc2C)CCOC(C)(C)C1 (stereo not given) -0.333, CCNC(=S)N1CCN(CCN=CC2=C(O)CC(C)(C)CC2=O)CC1 -0.763, O=c1c2ccccc2cnn1Cc1n[nH]c(=S)n1-c1ccccc1F 0.755, CCOc1cccc(/C=N/NC(=S)NCCN2CCOCC2)c1O -0.223, COc1ccc(OCc2n[nH]c(=S)n2N)cc1 0.178, Cn1nccc1NC(=O)Nc1ccc(OC(F)(F)F)cc1 -0.213, CCOC(=O)c1cn[nH]c1NC(=S)Nc1ccccc1 0.559, CN(C)c1cc(-c2ccc(F)cc2)oc(=O)c1Cl 0.0271, CN1CCN(c2ccc(S(=O)(=O)N3CCOCC3)cc2NC(=O)CCc2ccccc2)CC1 0.193, S=c1[nH]nc(-c2ccncc2)n1/N=C/c1ccccc1Cl 1.47, CC(NC(=O)C(=O)Nc1nccs1)c1ccccc1 (stereo not given) 2.74, Cc1onc(-c2ccccc2)c1C(=O)N1CCOCC1 0.00257, CC(C)CCN1NC2(CCC(C)CC2)NC1=S (stereo not given) 1.32, C/C=N/N(c1ccccc1)c1ccccc1 0.121, CCOc1cc2[nH]c(=O)n(CCC(=O)NCc3ccc(OC)cc3)c(=O)c2cc1OCC 0.0101, CN(C)S(=O)(=O)c1cccc(NC(=S)NCc2ccc3c(c2)OCO3)c1 -0.00969, COc1ccc(NCc2nnc(SCc3ccccc3)n2-c2ccc(OC)cc2)cc1 -2.95, CCOC(=O)c1c(NC(=O)C2(C)Cc3ccccc3C(=O)O2)sc2c1CCCC2 (stereo not given) 1.05, O=C1/C(=C/c2cccs2)SC(=S)N1C1CCS(=O)(=O)C1 (stereo not given) -0.225, O=C(NCc1cccnc1)c1nc(-c2cccs2)no1 0.407, CCC(C)NC(=O)CN(C1CCCCC1)S(C)(=O)=O (stereo not given) 0.0328, Cc1cc(C)nc(Nc2n[nH]c(-c3ccccc3N)n2)n1 0.274
